Laboratory results from the supplement of paper PMC6555819.

Tests used:
Assay in all cases: PBM binding z-score (relative to random genomic background probes); higher = stronger binding; sequences stand for … in GC…GCGATTGACAGCGTAGAATGAAGG
[1] = tested on: RARb homodimer (NR concentration 270 nM)
Method in brief: (§1)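 Random background probes are the reference for binding z-scores. These scores derive from regression-normalized fluorescence on custom Agilent 4×180K protein-binding microarrays incubated 1 h with ligand-free nuclear receptor dimers. Binding was detected with antibodies against each partner (one per run).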

[2] = tested on: RARg:RXRa (NR concentration 270 nM, RXRa partner concentration 90 nM)
Method in brief: as §1

[3] = tested on: RARg homodimer (NR concentration 270 nM)
Method in brief: as §1

[4] = tested on: RXRa DBDmut IVT, anti-RXR (DBD mutation: RXRa K156A/R161A, NR concentration 90 nM)
Method in brief: as §1

[5] = tested on: RXRa homodimer (NR concentration 180 nM)
Method in brief: as §1

[6] = tested on: THRa:RXRa (NR concentration 90 nM, RXRa partner concentration 90 nM)
Method in brief: as §1

[7] = tested on: THRa homodimer (NR concentration 90 nM)
Method in brief: as §1

[8] = tested on: VDR homodimer (NR concentration 270 nM)
Method in brief: as §1

Sequence	PBM binding z-score [1]	PBM binding z-score [2]	PBM binding z-score [3]	PBM binding z-score [4]	PBM binding z-score [5]	PBM binding z-score [6]	PBM binding z-score [7]	PBM binding z-score [8]
GCTAGTTGGTCAGTAAAGGGTCACACACCGGTCG	4.43	4.33	3.73	0.428	3.78	2.77	0.995	1.74
TCAGACAGGTGAAGGTAACTCCGGTACGCAGTCG	0.814	0.458	0.575	1.28	1.11	1.28	0.325	-0.191
ATCTCTAGGTAAAAAGTTCAGTGAAAGAGAGGAC	2.67	2.69	2.46	0.695	1.04	1.22	0.595	1.56
GGAACGTGGGCAAAGTTGATAGCATCTGTCGACG	-0.345	-0.158	-0.178	-0.177	-0.03	-0.579	-0.838	-0.389
TCTGCTAGGTCAGTTGGACAGCTAACGAGCTGCC	1.99	2.24	3.47	0.472	0.621	1.12	-0.399	-0.808
GCTTTCGGGTCAAAGGTTATAGCATGAATAGAAT	3.37	7.01	5.04	2.52	9.55	4.61	2.14	2.16
TCTTGTGGATCAAGCAGGTTAAGAAAGCCTGAGT	0.266	-0.132	-0.515	0.604	0.211	0.309	-0.303	0.15
TCTGTTAGGTCAACGATGGTCAGCTAATCTGCTA	3.65	4.38	4.93	1.61	3.2	3.73	2.76	0.727
CGAACTAGGTCAGATCAGGACAGTGAAGGATGAT	2.33	2.68	4.03	0.645	1.52	4.73	1.25	-0.038
GCTGCTAGGTCAGGTTGGTCAGCTGACGGGTACG	2.62	2.79	3.56	0.752	1.09	1.81	0.492	0.505
ATCGAAAGGTCGAAGGCGAGTATACCCACCCGAA	2.23	3.79	3.68	0.777	3.64	1.75	-0.359	0.879
TAGCCTAGGTCATACGGGCCAGTATAGTGTCGGC	2.87	3.74	4.43	0.941	3.22	2.92	0.814	0.783
GCGACTGGGGCAAAGCAGGTAACCATAAGGTTGG	0.207	0.0978	0.448	-0.914	0.117	2.89	-0.129	-0.329
CCGACTGGGGCATGAGGTTACCATAAGCCAGCCC	1.43	1.29	0.922	-0.569	1.25	1.89	0.853	-0.0736
CCTTACGGGTCACTCCGGGTTATAGCATCGGAGT	2.96	4.46	4.12	1.3	4.73	4.89	-0.126	1.25
CCTCGGAGGACAAAAGGTCAGAGCTGTCCGCTTT	5.18	6.04	5.86	0.812	4.67	3.07	0.53	0.674
CCTGCTAGGTCAATGGTGAGCTAAAGCAGCTCGC	1.97	3.3	4.12	1.62	1.56	1.77	0.113	-0.465
ATCTGTAGGTAACCAAGTTCAGTGAATGCCGAAC	1.32	0.689	0.722	0.655	0.689	1.26	0.246	2.56
GCGACTGGGGCAAAGGAGGTTACCATAAGGTTGG	1.87	1.1	1.14	-0.468	1.12	3.4	0.609	0.291

Sequence	PBM binding z-score [1]	PBM binding z-score [2]	PBM binding z-score [3]	PBM binding z-score [4]	PBM binding z-score [5]	PBM binding z-score [6]	PBM binding z-score [7]	PBM binding z-score [8]
TATACAGGGTCAAACGCCAGAGTACGAATGTCGA	3.44	5.93	5.27	3.62	6.88	3.56	0.861	4.28
ATCGAAAGGTCGTGAGGTGAGGATACAGAAAGGC	3.16	4.81	3.99	1.31	5.33	3.74	2.51	0.974
CCTTGTTGGTCAAGGTCACACACGCTATAGGTAC	4.53	4.56	4.95	1.83	4.51	4.31	4.1	3.13
ACTTACGGGTCAACGAGGTTATAGGACGCGTATA	3.83	5.63	5.28	2.24	6.33	4.32	1.19	3.27
CGAACGAGGGCATCAGTTGATAGCAAATGCCGAT	0.822	0.928	1.83	2.49	0.686	0.964	-0.293	1.48
AGTCAAAGTTCCCTAGGTAACGTAAGATTCAGCT	0.045	0.0675	0.31	0.164	-0.00363	0.427	-0.151	-0.324
ATACCAAGGTGATCGTGAGGTCGTAGATACTAAC	1.56	2.26	1.03	-0.0325	1.76	3.54	2.52	1.86
CCTAGCAGGCCAGGGTCACTCTAGCATTTCGCTT	2.58	2.69	2.31	0.701	2.88	2.56	0.876	1.14
TCATATATGTAAATGCTAGGTGAAAGTCCGATCT	0.368	0.1	0.244	1.18	0.654	1.01	0.597	-0.0734
CCTACTGGGCCACGAAAGGTCATTTATTCAGTGA	4.32	4.41	4.2	0.751	4.96	3.5	0.944	2.76
CGAACTAGGCCATTGACAGGACAGTGAATAGTAA	0.319	0.281	0.586	0.349	0.0322	0.198	-0.102	-0.193
CGAACTAGTTCAGAACAGGACAGTGAAGGATGAT	0.329	0.335	0.706	1.18	0.233	1.8	-0.53	0.226
ACAGGCAGGTGATGAAGGTAACTCAGGCTATCAT	0.415	-0.159	0.118	-0.414	0.0459	0.973	0.276	-0.29
CGTCCAAGGTCAAGGTCAGTGAAAGAGACTCGAA	5.29	6.79	7.8	3.95	6.28	4.39	3.78	2.89
AGAATGAGGTTAAAATCAGGGAAACAGAATACAT	0.545	1.94	1.31	1.51	2.62	2.4	0.43	0.808
GCTTGTAGATCAAGGTTGAGAAAGACTAAGCTAA	-0.753	-0.343	-0.385	0.0122	-0.32	-0.135	-0.906	-0.235
ATCTCTAGGTAAGACTAAGTTCAGTGAAGAACGC	1.85	0.933	0.697	0.96	0.46	1.34	0.876	2.25
TCTCGGAGTACACGAAAGGTCAGAGCTCGACATC	4.24	3.91	3.72	1.14	3.87	3.02	0.15	0.908
ACTAGCAGGCCAAGTTTGGGCCACTCAAACAAAG	0.113	0.0368	0.111	-0.286	-0.539	0.356	-0.681	-0.556

Sequence	PBM binding z-score [1]	PBM binding z-score [2]	PBM binding z-score [3]	PBM binding z-score [4]	PBM binding z-score [5]	PBM binding z-score [6]	PBM binding z-score [7]	PBM binding z-score [8]
GCTAGCAGGCCATTTGGGTTACTCAATGACGGGC	-0.137	-0.0989	0.178	-0.102	0.0436	0.307	-0.64	-0.276
CCTAACAGGCCAATCTGGGTCACTCAAGGCTTGA	2.38	1.47	1.75	0.498	0.758	3.85	0.717	0.191
ATACCAACGTGATCGTGAGGTCGTTGATACTAAC	0.904	0.317	0.269	0.532	0.915	2.36	1.73	2.32
TCGAGCAGGCCAGAGGGTCACTCAAGAGGTACGG	2.68	2.77	2.03	-0.586	2.65	1.51	-0.421	0.462
ATATGTAGGTAATCGGGTCATTCAGTTTGCGCAT	2.15	2.06	1.32	1.13	2.55	3.16	2.46	3.14
TCGAGTAGGTCAGGGGCATTCAGAATGGCGTCGA	2.9	3.14	3.99	0.647	2.5	1.6	0.0377	0.669
CAAACTAGGTCAAGGACAAAGTCGGTTTGTGCCA	3.2	3.97	4.91	1.39	2.52	3.58	2.25	0.988
AGAAAGAGGTTACCAAAGATCAGGGAAACGCTTG	1.03	2.51	1.84	0.282	3.17	1.91	-0.577	-0.0812
TAGCCTAGGTCAGTTCGGGCCAGTATACGCTATA	2.51	2.29	3.3	0.0401	0.716	4.04	0.352	0.242
CGTCCAAGGTCAGACAGGTCAGTGAATGCCGAGT	4.84	5.32	6.13	3.11	4.43	3.97	2.16	3.77
CGTCCAAGGTCAACGGTCAGTGAAGAGATGACGG	4.55	6.08	6.47	3.36	5.56	4.13	2.62	2.15
CAAACTCGGTCACAGAGGTCAAAGTCCGTGCGTA	5.29	6.57	6.96	2.49	6.63	4.04	1.73	5.74
ATCTCTAGGTAAAGAAAGTTCAGTGAATGCAAAT	2.33	1.43	1.59	0.781	0.876	1.22	0.318	1.71
AGAACGAGGGCAATGAGTTGACAGCACGGGTGGC	1.2	1.33	1.73	1.54	1.02	1.19	-0.211	2.89
TCATATAAGTAAACAGGTGAAAGTCCGTAAGTTA	0.596	0.357	0.421	2.12	0.907	0.674	0.549	0.857
ACTATAAGTTGAGACGAGGGCAACCGATAGGTTG	1.57	1.19	1.21	0.723	0.925	3.73	0.194	1.39
CGTTCAAGGTCAAGGTCAGTGAAAGAGACTCGAA	5.27	6.92	7.85	3.86	6.6	4.48	4.1	3.59
TCGACTAGGTTAGGGGCATTCAGAATGGCGTCGA	0.889	0.355	0.408	0.884	0.798	1.03	0.253	0.473
